Here are results for 98 compounds from PubChem BioAssay AID1578 (Sanford-Burnham Center for Chemical Genomics, 2009).

Each structure is given as a SMILES string. Values joined by “and” are separate entries in the source; they are usually repeats but may differ in a detail not shown here. Identical values can stand only once. Screen size: about 290,000 compounds; about 3,000 (1%) were called active. The entries come from a sample that favours actives as a whole. Unmarked numbers belong to inactive results. Rule as the data show it: active = inhibition mostly above about 36% (no sharp cut-off); inactive = mostly below about 34%.

The experiment in a line: inhibition of NOD1-driven NF-kB reporter – cell-based, luminescence, uHTS, primary screen (AID 1578).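 Also: HEK-293T reporter cells stimulated with the NOD1 agonist gamma-tri-DAP.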 The settings on record: NOD1-driven NF-kB luciferase reporter cells, at 4 µM, active compounds read high.
By inhibition is commonly meant the change of the read-out against control, counted positive when it falls. `O=C(C1=NNCC1c1ccccc1)C1CO1` (stereo not drawn): the inhibition is -5.4%.

Turning to `CCNCc1cc(Cl)cc(OC)c1OC(C)C`, the inhibition is 17.6%.

As for `CCc1nc(C)cn1S(=O)(=O)c1ccc(Br)cc1`, the inhibition is -17.6%.

Regarding `COc1cc(/C=c2\sc3nc(-c4ccncc4)nn3c2=O)ccc1OC(C)=O`, the inhibition is -18.6%.

Take `CCCC(=O)NC(C)c1nc2ccccc2n1C` (stereo not drawn): the inhibition is 36.2% (active).

As to `O=C(Nc1ccccc1C(=O)O)c1ccc(Br)c(S(=O)(=O)NCc2ccccc2)c1`, the inhibition was -0.6%.

Take `Cc1ccc(S(=O)(=O)/N=C(/c2ccccc2)N2CCOCC2)cc1`: the inhibition is 7.1%.

For the compound `COc1ccc(NC(=O)CCC(=O)Nc2nnc(CC(C)C)s2)cc1Cl`, the inhibition is -5.8%.

In the case of `Cc1ccc(C(=O)c2cncc(Br)c2)cc1`, the inhibition was 48.9% (active).

As for `CCOC(=O)c1c(C)sc2c1N(C(=O)CN(CC)CC)c1cc(Cl)ccc1S2`, the inhibition was -0.4%.

As to `O=C1c2ccccc2C(=O)C1c1ccccn1`, the inhibition is -8.4%.

For `COCCOC(=O)C1=C(C)NC(=S)NC1/C=C/c1ccccc1` (stereo not drawn), the inhibition is -9.4%.

As to `O=C(/C(=N\Nc1ccccc1)Sc1nnnn1-c1ccccc1)c1ccccc1`, the inhibition is 93.1% (active).

On to `O=C(O)CN1C(=O)CSc2ccccc21`, for which the inhibition is 14.5%.

Take `O=C(Nc1scc(-c2cccs2)c1C(=O)O)c1cccs1`: the inhibition was -40.1%.

On to `CC1Cc2c([nH]c3ccccc23)C(=O)N1` (stereo not drawn), for which the inhibition is 26.8%.

Turning to `CC(C)(C)c1[nH]nc2c1C(c1ccncc1)C(C#N)=C(N)O2` (stereo not drawn), the inhibition was -8.8%.

As for `O=C(CN1CCCCC1)N1c2ccccc2CCc2ccccc21`, the inhibition was 7.5%.

On to `COc1c(C)cc(C(=O)C2CCCN(S(=O)(=O)c3c(C)noc3C)C2)cc1C` (stereo not drawn), for which the inhibition is 48.6% (active).

Regarding `Cc1ccc(-c2csc(N(C)C(=O)c3c(C)nn(-c4ccccc4)c3Cl)n2)cc1`, the inhibition was 33.6%.

In the case of `COc1ccc(CCNc2oc(COc3ccccc3)nc2C#N)cc1`, the inhibition is -56.7%.

In the case of `O=C(Nc1ccccc1Br)c1ccccc1-c1ccccc1`, the inhibition was -10.7%.

Consider `COc1ccc2nc(C)cc(SCC(=O)O)c2c1`, for which the inhibition was -24.8% and -30.8%.

Regarding `N#CCc1c(C#N)c(N)nc(N2CCCC(O)C2)c1C#N` (stereo not drawn), the inhibition is -18.2%.

As to `Nc1cccc(C(=O)OCC(=O)Nc2cccc3c2C(=O)c2ccccc2C3=O)c1`, the inhibition is -3.2%.

On to `Cn1ccs/c1=N\C(=O)Nc1cccc(C(F)(F)F)c1`, for which the inhibition is -21.9%.

As for `Oc1[nH]c2ccc(Br)cc2c1N=NC(=S)N1CCOCC1`, the inhibition was 99% (active).

As for `O=c1o[nH]c(-c2ccccc2)c1N=Nc1c(F)cccc1Cl`, the inhibition was 37% (active).

Turning to `O=C(NNc1cc(Cl)ccc1Cl)C1CCC1`, the inhibition is -7.1%.

As to `CCn1ncc(Br)c1C(=O)NC1CCCCCCC1`, the inhibition is -9%.

On to `O=C(c1cc(F)ccc1F)C1CCCN(C(=O)CCN2CCCCO2)C1` (stereo not drawn), for which the inhibition is -29.2%.

`COc1cccc(NC(=S)N2C3CCCC2CC(NC(=O)C2CC2)C3)c1` (stereo not drawn): the inhibition is -11.4%.

Regarding `CC1(c2cccc([N+](=O)[O-])c2)CC(C)(C)N(C(=O)c2ccccc2)c2ccccc21` (stereo not drawn), the inhibition was 82.6% (active).

In the case of `CC1=C/C(=N\NC(=S)Nc2cccnc2)CC(C)(C)C1`, the inhibition was 43.4% (active).

For the compound `COC(=O)N/N=C/c1cc(C)n(-c2ccc(F)cc2)c1C`, the inhibition was -30%.

Consider `Clc1ccc(C2Nc3ccccc3-n3cccc32)cc1` (stereo not drawn), for which the inhibition was -20.2%.

With `CC(=O)c1ccc(-n2nncc2C(C)(C)C)cc1`, the inhibition was 60.5%.

In the case of `Cc1nc(SCC(N)=O)c(C#N)c(C)c1C`, the inhibition is 5.5%.

Turning to `Cc1ccc2cc(NC(=O)CC(CC(=O)O)c3ccccc3)ccc2n1` (stereo not drawn), the inhibition was -10.4%.

On to `COc1ccc(-n2ncc3c(N4CCC(C(N)=O)CC4)ncnc32)cc1`, for which the inhibition was -30%.

With `O=C(OCc1ccccc1)c1cccnc1Cl`, the inhibition is -18.1%.

As to `COC(=O)C(Cc1ccccc1)NC(=O)c1cccc(S(=O)(=O)N(C)C)c1` (stereo not drawn), the inhibition was -41.3%.

In the case of `O=C(O)c1ccc(-n2cc(-c3cc4ccccc4oc3=O)[nH]c2=S)cc1`, the inhibition was -7.2%.

Take `CCc1ccc2c(CN3CCN(S(=O)(=O)c4ccc5c(c4)OCCO5)CC3)cc(=O)oc2c1`: the inhibition was -2.7%.

As to `Cc1nn(-c2ccc(Cl)c(Cl)c2)c(C)c1C(=O)O`, the inhibition is -17.4%.

As to `Cc1ccc(SCCC(=O)NCCSCc2ccccc2C)cc1`, the inhibition is -35.1%.

With `C/C=C(/C)C(=O)OC(C)(C)[C@@H]1Cc2c(ccc3ccc(=O)oc23)O1`, the inhibition was -44.4%.

Take `Cc1ccccc1Cn1cc(C)c(=O)[nH]c1=O`: the inhibition is -20.8%.

With `CC(C)(C)N1CC(COc2ccccc2)OC1=O` (stereo not drawn), the inhibition was -21.9%.

As for `CC1CC(C)CN(S(=O)(=O)c2ccc(Oc3ccc([N+](=O)[O-])cc3)cc2)C1` (stereo not drawn), the inhibition was 36.9%.

Turning to `CCN(CC)S(=O)(=O)c1cc(C(=O)OCC(=O)c2ccc3c(c2)NC(=O)CO3)ccc1F`, the inhibition is -21.3%.

`O=C(c1ccc(Cl)cc1)N1CCN(CCc2ccccn2)CC1`: the inhibition was -13%.

As for `Oc1c(Br)cc(C=Nc2ccc3nc(-c4ccccc4)[nH]c3c2)c(O)c1Br`, the inhibition was 33.9%.

For the compound `Cc1cc(=O)oc2c(C)c(OCC(=O)N3CCC(C(=O)O)CC3)ccc12`, the inhibition was -25.2%.

For `COc1cc(NC(=O)CN2C(=O)CN(C)C2=O)c(C)cc1[N+](=O)[O-]`, the inhibition was -27.7%.

On to `CCOC(=O)CN1C(=O)S/C(=C/c2ccc(O)c([N+](=O)[O-])c2)C1=O`, for which the inhibition was -4.5%.

For the compound `O=C1NC(=S)S/C1=C/c1ccc(N2CCOCC2)o1`, the inhibition was 27.5%.

In the case of `COc1cc2[nH]c(=O)n(CCC(=O)NCc3cccnc3)c(=O)c2cc1OC`, the inhibition is -17.4%.

Consider `O=C(C1CCN(Cc2cn[nH]c2-c2ccc(F)cc2F)CC1)N1CCOCC1`, for which the inhibition was -5.7%.

Take `Nc1[nH]c(N=NC(=O)c2ccc(Cl)cc2)c2ccccc12`: the inhibition is -25.6%.

In the case of `C=CCNC(=O)/C(C#N)=C/c1ccc2c(c1)OCCO2`, the inhibition was -33.6%.

`CCC(C)(C)c1ccc(OCC(=O)N(C)C)c(C(C)(C)CC)c1`: the inhibition was 26.1%.

In the case of `CO/N=C(/CS(=O)c1ccc(Br)cc1)c1ccc(OC)cc1` (stereo not drawn), the inhibition was -16%.

On to `CCN1CCN(C(=O)Cn2nc(C)c3sc4ccccc4c3c2=O)CC1`, for which the inhibition is -12.8%.

For the compound `CCN(C(=O)COc1ccccc1)c1nnc(-c2cccnc2)s1`, the inhibition was -10.9%.

Consider `O=C(NCCCCCCNC(=O)OC1CCS(=O)(=O)C1)OC1CCS(=O)(=O)C1` (stereo not drawn), for which the inhibition was 9.3%.

As for `COc1cc(NC(=S)NCc2cccnc2)c(OC)cc1Cl`, the inhibition is -26.2%.

With `CC1CN(S(=O)(=O)c2ccccc2)CC(C)O1` (stereo not drawn), the inhibition was -8.4%.

Take `O=C(Nc1nnc(C(F)(F)F)s1)c1ccc(Br)s1`: the inhibition was 84% (active).

Consider `COc1ccc(NC(=O)CCCn2cnc3ccccc3c2=O)cc1`, for which the inhibition was 9%.

In the case of `Cn1c(Cl)cnc1C1CC(=O)c2cc(Cl)ccc2O1` (stereo not drawn), the inhibition is 76.3% (active).

Take `CCc1ccc(NC(=O)C(=O)NCCN2CCN(Cc3ccc([N+](=O)[O-])cc3)CC2)cc1`: the inhibition is 12.5%.

Take `CCCCCCc1nc2ccccc2c(=O)n1NC(=O)c1c(O)c2cccc3c2n(c1=O)CCC3`: the inhibition was 46.9%.

With `COc1ccc(NC(=O)c2ccc(-c3csc(C)n3)cc2)cc1`, the inhibition was -5.5%.

Regarding `CCOC(=O)N1CCN(CC(O)COc2c(C)cccc2C)CC1` (stereo not drawn), the inhibition is 24.9%.

In the case of `CN1C(=S)SC(/[N+]([O-])=C\c2ccc(Cl)cc2)C1(C)C` (stereo not drawn), the inhibition is 84.4% (active).

Regarding `O=C(Nc1ccccc1F)C1CCN(C(=O)NCc2ccccc2)CC1`, the inhibition was -18%.

As for `Cc1ccc(N(c2ncnc(N)c2[N+](=O)[O-])C2CCCCC2)cc1`, the inhibition is 22.2%.

With `O=C(Nc1ccc(Br)cc1)c1cccc(N2C(=O)C3C4CCC(C4)C3C2=O)c1` (stereo not drawn), the inhibition was 11.1%.

For the compound `CC1CCCC(NC(=O)COC(=O)Cc2cn3ccsc3n2)C1C` (stereo not drawn), the inhibition is 6.7%.

As for `CSc1nc2ccc(NC(=O)c3ccco3)cc2s1`, the inhibition was -41.5%.

With `CC1(C)SC(=S)N(/N=C/c2ccccc2O)C1N(O)C(=O)Nc1ccccc1` (stereo not drawn), the inhibition is -1.1%.

Regarding `CCCNC(=O)c1n[nH]c(=O)c2ccccc12`, the inhibition was -12.4%.

Take `CC1(C)C(C=C(Cl)Cl)C1C(=O)N/N=C/c1ccccc1F` (stereo not drawn): the inhibition is 80.1% (active).

Consider `O=c1cc(N2CCN(c3ccccc3)CC2)[nH]c(=O)n1-c1ccccc1`, for which the inhibition is -19.3%.

With `CC(C)C1Nc2ccc(C(=O)NC3CCCCC3)cc2NC1=O` (stereo not drawn), the inhibition is -43.7%.

With `COc1ccc(-c2coc3c(C)c4oc(=O)c(CCC(=O)O)c(C)c4cc23)cc1`, the inhibition was 10.4%.

On to `O=C(COc1ccccc1)Nc1nc(-c2ccc(S(=O)(=O)N3CCOCC3)cc2)cs1`, for which the inhibition is 3.4%.

Regarding `O=C1c2ccccc2-c2onc3ccc(Oc4ccccc4)c1c23`, the inhibition was 86.3% (active).

On to `COc1cc(/C=N/NC(=O)c2cnn3c(C)cc(-c4ccccc4)nc23)ccc1O`, for which the inhibition was 46.9%.

`CC(=O)c1c(O)ccc2c(-c3ccccc3)cc(=O)oc12`: the inhibition was 13.4%.

With `Cc1oc(-c2ccccc2Cl)nc1CS(=O)CC(=O)NCc1cccs1` (stereo not drawn), the inhibition is -13.9%.

Regarding `Cn1c(N2CCC(C(N)=O)CC2)nc2c1c(=O)n(Cc1ccc(Cl)cc1)c(=O)n2C`, the inhibition was -1.5%.

For `Cc1sc(Cc2nc(O)cs2)nc1-c1ccccc1`, the inhibition is 97.9% (active).

As for `CCCCCCN1C=CC(=C2C(=O)c3ccccc3C2=O)C=C1`, the inhibition is 80.8% (active).

With `O=C(Cn1ncc(Cl)c(Cl)c1=O)N1CCOCC1`, the inhibition is 6.8%.

Turning to `CCc1ccc2oc(C(=O)NCCc3ccc(S(N)(=O)=O)cc3)cc(=O)c2c1`, the inhibition was -0.9%.

Take `COc1cccc(CNc2ncn[nH]2)c1OCc1ccc(F)cc1`: the inhibition is -21.2%.
